Shown are actives, neighbours in structure and some others; about 11% of the full set was active somewhere.
BAZ2B inh = blocks human BAZ2B; Potency, µM (series often up to 114 µM), inactives show top-dose activity change, negative = inhibition, actives largely listed as inhibitors; AID 504333; 360,000 compounds, 4.4% hits; Q9UIF8; AlphaScreen BAZ2B-H3K14Ac peptide displacement; further: potency means the concentration at half of the fitted maximal effect; on the % scale 0 is the no-effect control and ±100 the full control effect; nearly all actives have a fitted effect of over 60% in size
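AlphaScreen displacement: compounds (up to 110uM) incubated 30 min at room temperature with a preformed 50 nM BAZ2B/50 nM biotinylated H3K14Ac peptide complex in PBS pH 7.4 with Tween-20. Donor and acceptor beads at 10 ug/mL final added, 20 min light-protected before reading.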
HP1b binding inh = inhibitors of HP1-beta chromodomain binding to methylated histone tails; 390,000 compounds, 0.56% hits; AlphaScreen HP1-beta / biotin-H3K9me3 peptide binding; P83916; Potency, µM (highest dose often 114 µM), without a hit: at the highest dose activity change, negative = inhibition, usual class: inhibitors; AID 540317; further: potency means the concentration at half of the fitted maximal effect; nearly all actives have a fitted effect of over 70% in size
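AlphaScreen: HP1-beta (50 nM) preformed 30 min with biotin-H3(1-18)K9me3 peptide (50 nM) in PBS pH 7.4, 0.01% Tween-20. Compound added for 30 min at RT, then streptavidin donor/nickel chelate acceptor beads (10 ug/mL) for 30 min.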
G9a inh = inhibitors of human histone lysine methyltransferase G9a; Q96KQ7; G9a H3K9 monomethylation, AlphaScreen, 2 h; Potency, µM (titrated, usually from 102 µM), for inactives: at the highest dose activity, negative = inhibition, actives largely listed as inhibitors; 350,000 compounds, 8.8% hits; AID 504332; further: potency means the concentration at half of the fitted maximal effect; on the % scale 0 is the no-effect control and ±100 the full control effect; nearly all actives have a fitted effect of over 75% in size
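Methyltransferase reactions run at room temperature for 2 h (20 nM enzyme, 500 nM biotin-H3K9 peptide, 20 uM SAM) after a 15 min compound preincubation; product detected by AlphaScreen beads and anti-H3K9me1 antibody.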
L3MBTL1 inh = L3MBTL1 (human) inhibition; AlphaScreen L3MBTL1–H3K9me1 peptide binding; Potency, µM (doses to about 57.1 µM), for inactives: top-dose activity, negative = inhibition, actives largely listed as inhibitors; Q9Y468; 230,000 compounds, 0.66% hits; further: potency means the concentration at half of the fitted maximal effect; on the % scale 0 is the no-effect control and ±100 the full control effect; nearly all actives have a fitted effect of over 60% in size
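AlphaScreen proximity signal between nickel-chelate acceptor and streptavidin donor beads (final 10 ug/mL) reports binding of 50 nM L3MBTL1 to 75 nM biotin-H3 K9me1 peptide; complex incubated with compounds 30 min at room temperature; cefsulodin titration as control.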
PI5P4K alpha inh = inhibitors of human PI5P4K alpha; P48426; PI5P4Kalpha enzyme, ADP-Glo luminescence, 60 min; stronger effect = lower value; max response, %; 330,000 compounds, 1.2% hits; active means max response of -50% or lower; inconclusive means between -30% and -50%; inactive means -30% or higher; further: value at the top dose of about 77 µM; on the % scale 0 is the no-effect control and ±100 the full control effect
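Enzyme plus substrate dispensed, test compounds pinned in, then ATP (5 microM final) added. After 60 min at RT, ADP-Glo reagent 1 for 45 min and reagent 2 for 30 min preceded luminescence imaging.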
JMJD2A Tudor = JMJD2A Tudor domain (human) inhibition; O75164; AlphaScreen JMJD2A-Tudor / H3K4me3 peptide binding; Potency, µM (doses to about 114 µM), for the others: at the highest dose activity change, negative = inhibition, hits mostly inhibitors; 390,000 compounds, 4.4% hits; further: potency means the concentration at half of the fitted maximal effect; on the % scale 0 is the no-effect control and ±100 the full control effect; nearly all actives have a fitted effect of over 50% in size
* = called active by the depositor; ? = inconclusive; nt = not tested or not shown; [ ] = dose if it differs, or a comment. Unless noted, the call rests on the fitted dose curve; in most records, active means well fitted inhibition curve with a large enough effect; inconclusive means small, poorly fitted or top-dose-only effect; inactive means no such curve, though single readings can be large or run the other way.

SMILES | BAZ2B inh | HP1b binding inh | G9a inh | L3MBTL1 inh | PI5P4K alpha inh | JMJD2A Tudor
O=C(NCC(c1ccc2c(c1)OCO2)N1CCOCC1)C(=O)Nc1ccccc1 (stereo not drawn) | 10% | 22%[57 µM] | -3%[59 µM] | nt | nt | -25%
CCn1c(NCc2ccc(N(C)C)cc2)nc2ccccc21 | ? | -11% | 20µM* | -13% | nt | ?
CCN1CCN(C(=O)c2ccccc2Nc2ccc(SC(F)F)cc2)CC1 | -28% | 22% | 50µM* | -11% | 1 | -24%
CCCCN(C(=O)c1cc2c(s1)CCC2)c1c(N)n(CCC)c(=O)[nH]c1=O | ? | ? | 45µM* | ? | ? | ?
Cc1cc(C)c(NC(=O)c2sc3nc4c(cc3c2N)C(=O)CC(C)(C)C4)c(C)c1 | ? | 16% | 45µM* | -1% | 2 | -34%
COc1ccc(Oc2nnc(-c3ccc(C)cc3)c3ccccc23)cc1 | 9% | 20% | 17%[59 µM] | 7% | nt | -16%
Cc1cc(C(=O)CCl)c(C)n1CCc1ccccc1 | -23% | ? | 50µM* | -24% | ? | 45µM*
COc1cccc(C(=O)/C=C/c2ccc(N3CCCCC3)c([N+](=O)[O-])c2)c1 | 10µM* | ? | 7.1µM* | ? | 12 | 40µM*
COc1cccc(/C=C2\SC(=S)N(CCCC(=O)N3CCCC3)C2=O)c1 | 32µM* | ? | 40µM* | nt | 3 | 45µM*
CC(C)CNc1nc(C#N)nc(Nc2ccccc2)n1 | nt | nt | nt | nt | nt | -12%
O=C(Nc1ccc(Br)cc1)C1C2C=CC3(O2)C1C(=O)N(CCN1CCCCC1)C3C(=O)NC1CCCCC1 (stereo not drawn) | -16% | 2% | 50µM* | nt | 6 | -18%
Cc1ccc(C)c(CN2C(=O)c3ccccc3Sc3ccc(C(=O)NCc4ccco4)cc32)c1 | -9% | 20% | -5%[59 µM] | nt | nt | -22%
COc1ccc(C2=CC3=C(Br)C(=O)C(C)(O)C(=O)C3=CO2)cc1 (stereo not drawn) | -36% | -21% | ? | nt | -83* | ?
Cc1cc(C)c2c(-n3cccc3)c(C(=O)NCCCN3CCCCC3)sc2n1 | -11% | 24% | -36%[59 µM] | nt | nt | -15%
COc1ccccc1N=C1NC(=O)/C(=C/c2ccc(N(C)C)cc2)S1 | 45µM* | -21% | nt | ? | -5 | ?
CCC1CC=CC2C1C(=O)N(Cc1ccccc1)C2c1ccc2ccccc2c1 (stereo not drawn) | nt | 41% | nt | nt | nt | -4%
CCc1cccc(OCCn2ccnc2)c1 | 50µM* | ? | 8.9µM* | -3% | -9 | 11µM*
CCCCN(C(=O)C1CC(=O)N(c2ccc3c(c2)OCCO3)C1)c1c(N)n(CCC)c(=O)[nH]c1=O (stereo not drawn) | nt | 34% | nt | -9% | -10 | -14%
O=C(CSc1n[nH]c(-c2cccnc2)n1)Nc1ccc(Br)cc1 | 2% | 13% | 8.9µM* | nt | -5 | -34%
Cc1cc(C=O)c(C)n1-c1ccc(N2CCCCC2)c([N+](=O)[O-])c1 | 40µM* | ? | 13µM* | 1% | -4 | 35µM*
CCC(=O)/C=C1\Sc2ccc(OC)cc2N1CCO | 8% | 52% | -22%[59 µM] | 0% | -1 | -13%
Cc1cccc(N=C2NC(=O)/C(=C/c3cccn3C)S2)c1 | 40µM* | 2% | nt | -24% | -4 | ?
O=C(NCCSc1ncc(-c2ccc(F)cc2)[nH]1)c1ccco1 | -9% | 19% | 50µM* | -1% | -3 | -8%
CC(C)Cn1c(=O)c2ccccc2n2c(-c3ccc(Br)cc3)nnc12 | -33% | -13% | -47%[59 µM] | nt | nt | ?
CCc1nc(Nc2ccccc2OC)c2oc3ccccc3c2n1 | -3% | 56% | 50µM* | nt | 5 | 4%
SMILES | BAZ2B inh | HP1b binding inh | G9a inh | L3MBTL1 inh | PI5P4K alpha inh | JMJD2A Tudor
COc1ccc(CC(=O)NNC(=S)Nc2ccccc2)cc1Cl | ? | 10% | 50µM* | nt | 2 | -22%
S=C1NCCc2ccc(Cl)cc2C1c1ccccc1 (stereo not drawn) | 40µM* | ? | -17%[59 µM] | -5% | 2 | ?
CCC(C(=O)OCc1cc(=O)n2nc(C)sc2n1)c1ccccc1 (stereo not drawn) | -6% | -1% | 19%[59 µM] | nt | nt | -8%
CC(C)CN1CCNC(=O)C1CC(=O)NCCCN1CCCc2ccccc21 (stereo not drawn) | 79µM* | 2% | -11%[12.7 µM] | -8% | 6 | -34%
Cn1c(CNC(=O)c2cccs2)n[nH]c1=S | 8% | 15% | 28µM* | 4% | -4 | 14µM*
O=C(NCCCN1CCN(c2ccccc2)CC1)c1ccc2nc(Cc3ccccc3)oc2c1 | ? | -1%[57 µM] | -41%[59 µM] | nt | nt | ?
CCOc1ccccc1CNC(=O)CSc1n[nH]c(-c2ccccc2Cl)n1 | 1% | 16%[57 µM] | -19%[59 µM] | nt | nt | -18%
CC(=Nc1ccccc1O)c1sc2ccccc2c1O | ? | 8% | ? | -2% | 1 | ?
COc1ccc(C(C[N+](=O)[O-])c2c(-c3ccccc3)cc3ccccn23)c(OC)c1 (stereo not drawn) | 79µM* | 0% | 10µM* | nt | 2 | ?
Cc1cc(C2=NNC(=NC3CC3)SC2)c(C)n1-c1c(C)n(C)n(-c2ccccc2)c1=O | -11% | 25% | ? | 1% | 2 | -6%
Cc1cc(C)nc(NS(=O)(=O)c2ccc(NC(=O)COc3ccc(C(C)(C)C)cc3)cc2)n1 | -21% | 10% | -8%[59 µM] | nt | nt | -31%
COc1ccc(C)cc1S(=O)(=O)Nc1cccc(-c2ccc(N3CCCC3)nn2)c1 | 1% | 19%[57 µM] | -4%[59 µM] | nt | nt | -7%
O=C(/C=C/c1ccc(Cl)cc1)NC(=S)Nc1ccc(N2CCOCC2)c(Cl)c1 | 5% | ? | 22µM* | 14% | ? | ?
O=C(NCCCNC(=O)c1cncc(O)c1)c1cncc(O)c1 | ? | 35% | 50µM* | nt | -8 | -2%[11.4 µM]
CCCOc1ccc(-c2nonc2NC(=O)COc2ccc(C)cc2)cc1OCCC | 1% | 23% | 2%[59 µM] | nt | nt | 7%
CN(C)C(=O)c1ccc(-c2ccc3ncnc(NCCN4CCOCC4)c3c2)cc1 | nt | nt | -34%[0.501 µM] | nt | nt | nt
COc1cc(C2Nc3ccccc3C(=O)N2Cc2ccccc2)ccc1OCc1ccc(NC(C)=O)cc1 (stereo not drawn) | nt | nt | nt | nt | nt | -22%
Nc1nc(-c2ccc(F)cc2)cs1 | ? | -39% | 45µM* | -3% | -3 | -23%
Clc1cccc(Cl)c1/C=N\Nc1nccs1 | -21% | 10% | -47%[12.7 µM] | -6% | nt | -28%
Cc1cc(C)cc(NC(=S)N(Cc2ccc(Br)cc2)Cc2ccc(C(=O)O)cc2)c1 | -11% | 20% | ? | nt | 12 | -31%
CCOc1nc(OCC)c2[nH]c(C(=O)O)c(Br)c2n1 | nt | -7% | nt | nt | ? | 25µM*

High-throughput results as filed in PubChem.
